Reference: PubChem BioAssay (Tox21)
Results filed as inconclusive are left out. Where a call stands in place of a potency, no number is given. A structure can be active in one record and inactive in another. The source made the active and inactive calls. Unless noted, calls follow the shape of the full dose curve.

Legend:
[1] = Nuclear factor erythroid 2-related factor 2/antioxidant responsive element (Nrf2/ARE) small molecule agonists: qHTS cell viability counter screen in human keratinocytes (AID 1919968; active = well fitted curve in the direction sought with a large enough effect in the repeat runs; an effect the other way counts as inactive or inconclusive; also: nearly all actives have a fitted effect of over 55% in size; also: potency is read from the fitted curve at half-maximal effect)
Outline: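 KeratinoSens HaCaT cells, 1,500/well, preincubated 5 h, then exposed to compounds in DMSO for 23 h at 37 C/5% CO2. Viability read as CellTiter-Fluor fluorescence after 1 h, in the same wells as the ARE-luciferase read.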

[2] = target: KiSS-1 receptor (Homo sapiens) (UniProt Q969F8); experiment: Human kisspeptin (KISS1R) small molecule agonists, calcium flux assay in KISS1R-HEK293 cells (AID 1920064; active = well fitted curve in the direction sought with a large enough effect in the repeat runs; an effect the other way counts as inactive or inconclusive)
Outline: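 HEK293 cells stably expressing human KISS1R were loaded with calcium dye for 1 h at 37 C, then given compound; fluorescence (Ex/Em 480/540) was read kinetically for 3 min. Fifteen concentrations, triplicate.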

[3] = G protein-coupled receptor (GPCR) small molecule agonists, calcium flux assay: HEK293 wild type cell line counter screen (AID 1920065)
Outline: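 Wild-type HEK293 cells plated 18 h, loaded with calcium dye 1 h at 37 C, then compounds added in agonist mode (ATP as positive control). Kinetic fluorescence Ex/Em 480/540 recorded 3 min at 1 sec intervals; 15 concentrations, triplicate.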

[4] = p53 small molecule agonists, cell-based qHTS assay with human liver microsomes (AID 1963577)
Outline: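 p53RE-bla reporter cells were pre-incubated 5 h at 37 C, then treated with compounds plus human liver microsomes (0.5 mg/mL final) and NADPH (0.5 mg/mL final) for 16 h at 37 C. Beta-lactamase activity was read by LiveBLAzer fluorescence after 2 h at room temperature.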

[5] = p53 small molecule agonists, cell-based qHTS assay with rat liver microsomes (AID 1963578)
Outline: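 p53RE-bla cells were exposed to compounds together with rat liver microsomes (0.5 mg/mL final) and NADPH (0.5 mg/mL final) for 16 h at 37 C, then read by LiveBLAzer beta-lactamase fluorescence after 2 h at room temperature.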

[6] = p53 small molecule agonists, cell-based qHTS assay with human liver microsomes: qHTS cell viability counter screen (AID 1963579); also: nearly all actives have a fitted effect of over 45% in size
Outline: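 p53RE-bla cells (4,000/well) were pre-incubated 5 h at 37 C, then given compounds in DMSO plus human liver microsomes (0.5 mg/mL final) and NADPH (0.5 mg/mL final) for 16 h at 37 C. Viability was read by CellTiter-Glo luminescence.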

[7] = p53 small molecule agonists, cell-based qHTS assay with rat liver microsomes: qHTS cell viability counter screen (AID 1963580); also: nearly all actives have a fitted effect of over 45% in size
Outline: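 p53RE-bla HCT-116 cells (4,000/well) rested 5 h at 37 C, then given Tox21 compounds in DMSO with rat liver microsomes (0.5 mg/mL final) plus NADPH (0.5 mg/mL final) for 16 h at 37 C. Viability read by CellTiter-Glo luminescence after 30 min at room temperature.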

[8] = p53 small molecule agonists, cell-based qHTS assay: qHTS cell viability counter screen (AID 1963581); also: nearly all actives have a fitted effect of over 45% in size
Outline: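 p53RE-bla HCT-116 cells, compounds added 5 h after plating and incubated 16 h at 37 C. Cytotoxicity measured in the same wells as intracellular ATP by CellTiter-Glo luminescence after 30 min at room temperature.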

[9] = p53 small molecule agonists, cell-based qHTS assay (AID 1963582; active = well fitted activation curve with a large enough effect in the signal ratio in the repeat runs, not every such curve was filed as active; the % refers to the signal ratio)
Outline: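 p53RE-bla reporter cells, compounds added in DMSO after 5 h plating, incubated 16 h at 37 C. Beta-lactamase read via 2 h room-temperature LiveBLAzer B/G FRET substrate, fluorescence intensity.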

[10] = target: 5-hydroxytryptamine receptor 2A (Homo sapiens) (UniProt P28223); experiment: 5-hydroxytryptamine receptor 2A (HTR2A) small molecule antagonists, cell-based qHTS assay (AID 1963586); also: nearly all actives have a fitted effect of over 45% in size
Outline: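 Antagonist-mode intracellular calcium assay: DOI (4 nM) added after 5 min compound pre-incubation at room temperature to dye-loaded HTR2A-CHO cells. Fluorescence followed for 3 min, sampled every second.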

[11] = target: 5-hydroxytryptamine receptor 2A (Homo sapiens) (UniProt P28223); experiment: 5-hydroxytryptamine receptor 2A (HTR2A) small molecule agonists, cell-based qHTS assay (AID 1963587); also: nearly all actives have a fitted effect of over 30% in size
Outline: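 HTR2A-CHO cells, plated 18 h at 37 C/5% CO2, dye-loaded 1 h at 37 C; compounds in DMSO added by pin tool (agonist mode). Intracellular calcium flux read as kinetic fluorescence on FDSS over 2 min at 1 s intervals.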

[12] = target: Muscarinic acetylcholine receptor M1 (Homo sapiens) (UniProt P11229); experiment: Cholinergic receptor muscarinic 1 (CHRM1) small molecule antagonists, cell-based qHTS assay (AID 1963588); also: nearly all actives have a fitted effect of over 40% in size
Outline: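 CHRM1-CHO calcium-flux assay, antagonist mode. Cells were seeded 18 h, dye-loaded 1 h at 37 C and given compound for 5 min at RT, then acetylcholine was added at 50nM. FDSS fluorescence was read 3 min; 15 concentrations, three runs.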

[13] = target: Muscarinic acetylcholine receptor M1 (Homo sapiens) (UniProt P11229); experiment: Cholinergic receptor muscarinic 1 (CHRM1) small molecule agonists, cell-based qHTS assay (AID 1963589); also: nearly all actives have a fitted effect of over 35% in size
Outline: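 CHO cells stably expressing human CHRM1 were loaded with calcium dye for 1 h at 37 C, then compound was added in agonist mode. Intracellular calcium fluorescence was followed kinetically at 1 s intervals. Fifteen concentrations were tested in three independent runs.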

[14] = cAMP Responsive Elements (CRE) small molecule agonists, cell-based qHTS assay (AID 1963590)
Outline: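 CRE-bla HEK 293T cells, 2,000/well in DMEM with 10% dialyzed FBS and 25 mM HEPES, pre-incubated 18 h at 37 C, then exposed to compound 3 h at 37 C. Beta-lactamase reporter read with LiveBLAzer B/G FRET substrate after 2 h at room temperature.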

[15] = cAMP Responsive Elements (CRE) small molecule antagonists, cell-based qHTS assay (AID 1963591; active = well fitted inhibition curve with a large enough effect in the signal ratio in the repeat runs, not every such curve was filed as active; the % refers to the signal ratio)
Outline: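 CRE-bla HEK293T cells plated 18 h, then given compound plus NKH477 at 0.25 uM final for 3 h at 37C. Beta-lactamase reporter read with LiveBLAzer B/G FRET substrate after 2 h at room temperature.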

[16] = target: Beta-2 adrenergic receptor (Homo sapiens) (UniProt P07550); experiment: Adrenergic beta2 receptor (ADRB2) small molecule antagonists, cell-based qHTS assay (AID 1963592); also: series mostly up to about 92 µM; nearly all actives have a fitted effect of over 50% in size
Outline: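 Cells (CHO, stable ADRB2 overexpression) incubated 18-20hr at 37C; compounds added from DMSO; agonist mix (1nM isoproterenol, 100uM IBMX, 25uM Ro-20-1724) added; 0.5hr RT; d2-cAMP and anti-cAMP-cryptate added; 1hr RT; 665/615 nm read.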

[17] = target: D(2) dopamine receptor (Homo sapiens) (UniProt P14416); experiment: Dopamine D2 receptor (DRD2) small molecule agonists, cell-based qHTS assay (AID 1963594); also: nearly all actives have a fitted effect of over 35% in size
Outline: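 HEK293 cells stably expressing DRD2 were cultured 24 h at 37 C, then given Ro20-1724 (0.1 mM final) and compounds for 10 min at room temperature. NKH477 (200nM) was then added for 30 min. cAMP was read by HTRF.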

[18] = target: D(2) dopamine receptor (Homo sapiens) (UniProt P14416); experiment: Dopamine D2 receptor (DRD2) small molecule antagonists, cell-based qHTS assay (AID 1963595; active = well fitted inhibition curve with a large enough effect in the signal ratio in the repeat runs, with a control signal flat; the % refers to the signal ratio)
Outline: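 Stable D2 receptor HEK293 line, 24 h after seeding. Compound preincubated 10 min, then quinpirole (12 nM) with forskolin analogue NKH477 (200 nM), 30 min, room temperature. Detection by time-resolved FRET of cAMP.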

[19] = target: Beta-2 adrenergic receptor (Homo sapiens) (UniProt P07550); experiment: Adrenergic beta2 receptor (ADRB2) small molecule agonists, cell-based qHTS assay (AID 1963593);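 also: CHO cells stably overexpressing human ADRB2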
Outline: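 CHO cells stably over-expressing ADRB2 were plated overnight at 37C, then dosed with compounds plus a stimulation mix containing 100uM IBMX and 25uM Ro-20-1724 for 0.5hr at room temperature. cAMP was measured by HTRF competition, 1hr.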

Chain of 5-hydroxytryptamine receptor 2A (Homo sapiens) (P28223 whole entry, looked up): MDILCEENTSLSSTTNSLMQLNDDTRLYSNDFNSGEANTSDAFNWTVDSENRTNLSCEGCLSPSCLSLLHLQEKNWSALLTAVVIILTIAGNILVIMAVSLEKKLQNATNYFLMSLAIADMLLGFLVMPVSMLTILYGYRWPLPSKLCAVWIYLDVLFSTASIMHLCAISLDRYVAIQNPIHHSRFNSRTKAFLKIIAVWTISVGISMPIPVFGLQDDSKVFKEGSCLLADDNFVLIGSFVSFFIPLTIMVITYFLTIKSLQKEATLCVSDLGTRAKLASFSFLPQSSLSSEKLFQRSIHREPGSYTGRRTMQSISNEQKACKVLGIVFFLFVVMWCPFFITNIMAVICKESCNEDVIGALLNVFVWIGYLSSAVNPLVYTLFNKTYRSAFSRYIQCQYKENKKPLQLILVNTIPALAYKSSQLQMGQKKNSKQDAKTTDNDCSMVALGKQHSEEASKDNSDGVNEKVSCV
Chain of KiSS-1 receptor (Homo sapiens) (Q969F8 whole entry, looked up): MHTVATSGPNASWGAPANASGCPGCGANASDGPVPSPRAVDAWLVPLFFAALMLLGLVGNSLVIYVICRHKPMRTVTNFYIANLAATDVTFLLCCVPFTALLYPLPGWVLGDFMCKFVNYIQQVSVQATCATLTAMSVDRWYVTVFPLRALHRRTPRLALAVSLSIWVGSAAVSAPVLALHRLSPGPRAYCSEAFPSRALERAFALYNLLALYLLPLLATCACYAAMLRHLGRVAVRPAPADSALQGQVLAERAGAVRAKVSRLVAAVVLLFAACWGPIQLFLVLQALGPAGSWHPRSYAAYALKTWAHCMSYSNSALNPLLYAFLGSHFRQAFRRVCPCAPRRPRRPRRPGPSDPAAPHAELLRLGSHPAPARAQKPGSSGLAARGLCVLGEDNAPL
Chain of Beta-2 adrenergic receptor (Homo sapiens) (P07550 whole entry, looked up): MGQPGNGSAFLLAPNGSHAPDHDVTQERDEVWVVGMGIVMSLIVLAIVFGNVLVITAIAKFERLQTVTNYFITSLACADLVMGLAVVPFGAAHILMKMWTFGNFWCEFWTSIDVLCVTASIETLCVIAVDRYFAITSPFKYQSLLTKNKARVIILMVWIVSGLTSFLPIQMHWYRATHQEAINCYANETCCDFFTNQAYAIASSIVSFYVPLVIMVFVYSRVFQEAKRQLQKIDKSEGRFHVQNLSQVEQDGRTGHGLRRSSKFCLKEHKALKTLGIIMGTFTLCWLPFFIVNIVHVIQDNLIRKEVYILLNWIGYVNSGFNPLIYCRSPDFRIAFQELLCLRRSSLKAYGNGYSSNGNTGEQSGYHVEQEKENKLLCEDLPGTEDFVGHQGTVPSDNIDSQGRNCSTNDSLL
Chain of Muscarinic acetylcholine receptor M1 (Homo sapiens) (P11229 whole entry, looked up): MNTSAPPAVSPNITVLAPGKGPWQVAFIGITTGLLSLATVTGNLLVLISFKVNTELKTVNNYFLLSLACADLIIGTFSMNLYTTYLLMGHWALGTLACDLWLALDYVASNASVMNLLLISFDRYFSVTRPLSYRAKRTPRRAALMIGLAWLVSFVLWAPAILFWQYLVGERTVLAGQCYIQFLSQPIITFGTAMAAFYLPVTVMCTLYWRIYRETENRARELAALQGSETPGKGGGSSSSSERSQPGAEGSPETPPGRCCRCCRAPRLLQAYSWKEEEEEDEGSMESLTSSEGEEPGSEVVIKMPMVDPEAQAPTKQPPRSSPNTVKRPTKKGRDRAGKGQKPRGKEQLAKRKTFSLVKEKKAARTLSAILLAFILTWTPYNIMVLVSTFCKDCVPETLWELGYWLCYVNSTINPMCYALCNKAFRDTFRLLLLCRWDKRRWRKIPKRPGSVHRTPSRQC
Chain of D(2) dopamine receptor (Homo sapiens) (P14416 whole entry, looked up): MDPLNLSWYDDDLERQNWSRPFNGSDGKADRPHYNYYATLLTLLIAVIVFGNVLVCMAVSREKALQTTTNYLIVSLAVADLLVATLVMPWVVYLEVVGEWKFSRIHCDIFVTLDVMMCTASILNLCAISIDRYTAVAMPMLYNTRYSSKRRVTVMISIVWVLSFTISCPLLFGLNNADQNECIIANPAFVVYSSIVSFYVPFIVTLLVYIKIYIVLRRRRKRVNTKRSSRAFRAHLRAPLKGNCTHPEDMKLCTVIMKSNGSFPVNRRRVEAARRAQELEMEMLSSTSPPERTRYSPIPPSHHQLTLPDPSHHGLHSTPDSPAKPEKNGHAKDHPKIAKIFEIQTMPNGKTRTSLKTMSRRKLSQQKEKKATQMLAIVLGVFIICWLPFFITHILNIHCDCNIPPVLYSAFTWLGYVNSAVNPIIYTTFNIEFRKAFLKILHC

Row | SMILES | Potency [1] | Potency [2] | Potency [3] | Potency [4] | Potency [5] | Potency [6] | Potency [7] | Potency [8] | Potency [9] | Potency [10] | Potency [11] | Potency [12] | Potency [13] | Potency [14] | Potency [15] | Potency [16] | Potency [17] | Potency [18] | Potency [19]
1 | C=C(C)C(=O)OCCC[Si](OC)(OC)OC | inactive | inactive | inactive | inactive | inactive | inactive | inactive | inactive | inactive | inactive | inactive | inactive | inactive | inactive | inactive | inactive | inactive | – | –
2 | O=c1c(O)c(-c2ccc(O)c(O)c2)oc2cc(O)cc(O)c12 | inactive | inactive | inactive | inactive | inactive | inactive | inactive | inactive | inactive | inactive | inactive | inactive | inactive | – | inactive | inactive | inactive | inactive | –
3 | O=C1O[C@H]([C@H](O)CO)C(O)=C1O | inactive | inactive | inactive | inactive | inactive | – | inactive | inactive | inactive | – | – | – | – | inactive | – | – | inactive | inactive | inactive
4 | Cc1ccc([N+](=O)[O-])cc1S(=O)(=O)O | inactive | inactive | inactive | inactive | inactive | inactive | inactive | inactive | inactive | – | inactive | inactive | inactive | inactive | inactive | inactive | inactive | inactive | –
5 | CCCCCC1C(=O)CCC1CC(=O)OC (centres undefined) | inactive | inactive | inactive | inactive | inactive | inactive | inactive | inactive | – | inactive | inactive | inactive | inactive | inactive | inactive | inactive | inactive | inactive | inactive
6 | c1ccc2[nH]ccc2c1 | 8.49 µM (active) and inactive | inactive | inactive | inactive | inactive | inactive | – | inactive | inactive | inactive | inactive | inactive | inactive | inactive | – | inactive | – | inactive | inactive
7 | CCCCCCCCCC(=O)O | inactive | inactive | inactive | inactive | inactive | – | inactive | inactive | inactive | inactive | inactive | inactive | – | – | inactive | inactive | inactive | inactive | –
8 | CC(C)(Oc1ccc(Cl)cc1)C(=O)O | inactive | inactive | inactive | inactive | inactive | inactive | inactive | – | inactive | – | – | – | – | inactive | inactive | inactive | inactive | inactive | inactive
9 | CCc1cc(C(N)=S)ccn1 | inactive | inactive | inactive | inactive | inactive | inactive | inactive | inactive | – | inactive | inactive | inactive | – | inactive | inactive | inactive | inactive | inactive | inactive
10 | COC(=O)CCCCC(=O)OC | inactive | inactive | inactive | inactive | inactive | – | inactive | inactive | inactive | inactive | inactive | inactive | inactive | inactive | inactive | inactive | inactive | inactive | –
11 | Fc1ccc(Br)cc1 | inactive | inactive | inactive | inactive | inactive | inactive | inactive | inactive | inactive | inactive | inactive | inactive | inactive | inactive | inactive | inactive | inactive | inactive | –
12 | Cc1cc(C)c(C)cc1C | inactive | inactive | inactive | inactive | inactive | inactive | inactive | inactive | inactive | inactive | inactive | inactive | inactive | inactive | inactive | inactive | inactive | inactive | inactive
13 | CNC[C@H](O)[C@@H](O)[C@H](O)[C@H](O)CO | inactive | inactive | inactive | inactive | inactive | inactive | inactive | inactive | inactive | inactive | inactive | inactive | inactive | inactive | – | inactive | inactive | inactive | –
14 | CNNCc1ccc(C(=O)NC(C)C)cc1 | inactive | inactive | inactive | inactive | inactive | inactive | inactive | inactive | inactive | – | – | – | – | inactive | inactive | inactive | inactive | inactive | inactive
